From PubChem BioAssay (NCI) come the findings set out here.

The panel holds about 79,000 compounds, 15% with a hit somewhere; the sample as a whole holds those more often. Unmarked numbers belong to inactive results. Active and inactive are the calls of the source. Cut-off read from the data, not from the text of the source: active = growth inhibition above about 70%; inactive = the rest.

Assay [1] in a line: NCI Yeast Anticancer Drug Screen. Data for the rad50 strain (AID 155).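 Note: 0% = growth of vehicle-only cultures of the same strain.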 To be noted: S. cerevisiae rad50 strain growth inhibition; at 50.0 µM; active compounds read high. A digest of the protocol: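 Growth of the mutant yeast was measured after compound exposure and referenced to vehicle-treated cultures.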
The nature of assay [2]: NCI Yeast Anticancer Drug Screen. Data for the mec2-1 strain (AID 157). To be noted: S. cerevisiae mec2-1 strain, at 50.0 µM, active compounds read high. A digest of the protocol:
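Mutant yeast (mec2-1) grown with compound; growth inhibition relative to vehicle control reported.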

Assay [3] in a line: NCI Yeast Anticancer Drug Screen. Data for the sgs1 mgt1 strain (AID 161).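 Note: 0% = growth of cultures given vehicle only.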 As to conditions: S. cerevisiae sgs1 mgt1 strain, at 50.0 µM, active compounds read high. A digest of the protocol:
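Compounds are added to genetically altered yeast, and growth is compared with cultures given vehicle alone to give percent inhibition.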

Assay [4] can be described thus: NCI Yeast Anticancer Drug Screen. Data for the cln2 rad14 strain (AID 165).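 Note: 0% = growth equal to vehicle treated cultures.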 As to conditions: S. cerevisiae cln2 rad14 strain, at 50.0 µM, active compounds read high. The essentials: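 Readout is yeast growth inhibition versus vehicle-treated controls, using a strain with cln2 and rad14 alterations exposed to compound.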
Assay [5] can be described thus: NCI Yeast Anticancer Drug Screen. Data for the bub3 strain (AID 167). To be noted: S. cerevisiae bub3 mutant strain, at 50.0 µM, active compounds read high. The essentials:
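Whole-cell yeast assay. The mutant strain was incubated with compounds, and growth inhibition was determined by comparison with vehicle-treated cells.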

A short description of assay [6]: NCI Yeast Anticancer Drug Screen. Data for the mlh1 rad18 strain (AID 175). As to conditions: S. cerevisiae mlh1 rad18 strain growth inhibition; at 50.0 µM; active compounds read high. The essentials:
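Genetically defined yeast (DNA repair-deficient) exposed to compounds; growth inhibition determined relative to vehicle.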

Consider `C[C@@H]1C[C@](O)([C@@H](C)Cl)C(=O)O[C@@H]2CCN3CC=C(COC(=O)[C@]1(C)O)[C@H]23`, for which the growth inhibition in assay [1] was -14.2%; in assay [2], -16.1%; in assay [3] it was -7.95%; in assay [4], -11.1%; in assay [5], 5.7%; in assay [6], -30.6%.

Regarding `COc1cc([C@H]2OC[C@@H]3C(c4cc(OC)c5c(c4)OCO5)OC[C@H]23)cc(OC)c1OC` (some centres undefined), the growth inhibition is -8.65% in assay [1]; -34.6% in assay [2]; -26.9% in assay [3]; 21% in assay [4]; -1.35% in assay [5]; -53.1% in assay [6].

In the case of `COc1ccc2c(C)cc(N/N=C/c3ccc(C)s3)nc2c1`, the growth inhibition in assay [1] was -23.4%; in assay [2] it was -26.5%; in assay [3], -19.4%; in assay [4], 9.05%; in assay [5] it was -39.1%; in assay [6], -12.1%.

With `C=C(C)C1CC2(C)C(C)CC(OC(=O)/C(C)=C\C)CC2C(OC(=O)/C(C)=C\C)C1O` (centres undefined), the growth inhibition in assay [1] is 31.2%; in assay [2] it was -9.65%; in assay [3], 31.2%; in assay [4] it was -9.6%; in assay [5], -1%; in assay [6], -12.9%.

As for `Cc1ccc(/C=N/Nc2nncc3ccccc23)s1`, the growth inhibition in assay [1] was 14.8%; in assay [2] it was 16.1%; in assay [3], 16.7%; in assay [4] it was 21.2%; in assay [5], 21.7%; in assay [6], 38.5%.

Consider `CNC(=S)/C(=N\Nc1nc[nH]c1C(N)=O)C(N)=S`, for which the growth inhibition is -3.7% in assay [1]; 7.85% in assay [2]; 38.5% in assay [3]; -0.8% in assay [4]; 15.1% in assay [5]; 21.1% in assay [6].

As for `CCC(c1ccc(N(C)C)cc1)C1NC(=S)NC1=O` (centres undefined), the growth inhibition is -4.2% in assay [1]; -27.8% in assay [2]; -17.6% in assay [3]; 0.85% in assay [4]; 11.8% in assay [5]; -9.55% in assay [6].

For the compound `CC1=C(/C=C/C(C)=C/C=C/C(C)=C/C(=O)Nc2ccc(O)cc2)C(C)(C)CCC1`, the growth inhibition in assay [1] was -28.4%; in assay [2], 1.05%; in assay [3] it was -2.3%; in assay [4], 6.45%; in assay [5], 12.2%; in assay [6], -13.2%.

For `COc1ccc(OC)c(N(CN2C(=O)CCC2C(=O)O)C(C)=O)c1` (centres undefined), the growth inhibition is 10.2% in assay [1]; 10.2% in assay [2]; -13.3% in assay [3]; 1.05% in assay [4]; -17.7% in assay [5]; -23.3% in assay [6].

Take `O=C(O)c1cc(C(=O)O)cc([N+](=O)[O-])c1`: the growth inhibition in assay [1] was -3.75%; in assay [2] it was -5.9%; in assay [3], 4.75%; in assay [4] it was 0.25%; in assay [5], 8.3%; in assay [6], 7.35%.

`CC1OC23CCCCC2C(C#N)(C#N)C1(C#N)C(=N)O3` (centres undefined): the growth inhibition in assay [1] was 3.65%; in assay [2] it was 9.5%; in assay [3], -36%; in assay [4] it was -22.9%; in assay [5] it was -35%; in assay [6], 2.95%.

Take `Cc1ccc2c(sc(-c3ccc4c(c3)sc(-c3ccc5c(c3)sc(-c3ccc(N(C)C)cc3)[n+]5C)[n+]4C)[n+]2C)c1S(=O)(=O)O` (tested in a mixture with another compound): the growth inhibition in assay [1] was 27.7%; in assay [2], 22.3%; in assay [3], 46.4%; in assay [4], 40.1%; in assay [5] it was 35%; in assay [6], 70.4% (active).

Consider `O=C(O)c1n[nH]nc1Cl`, for which the growth inhibition was -5.9% in assay [1]; 0.7% in assay [2]; 5.35% in assay [3]; -4.2% in assay [4]; -6.15% in assay [5]; 19.2% in assay [6].

Consider `O=C1c2ccccc2-c2c1c1ccccc1c(=O)n2-c1cccnc1`, for which the growth inhibition in assay [1] was 63.5%; in assay [2], 6.95%; in assay [3], 26.2%; in assay [4] it was 32.3%; in assay [5], 6%; in assay [6], -9.05%.

`COc1ccc2cc(CN3CCC(C4CCNCC4)CC3)ccc2c1`: the growth inhibition was 15.6% in assay [1]; -4.8% in assay [2]; 1.55% in assay [3]; 14.7% in assay [4]; 20.8% in assay [5]; 86% (active) in assay [6].

Regarding `CC1OC(Oc2c(-c3cc(O)c(O)c(O)c3)oc3cc(O)cc(O)c3c2=O)C(O)C(O)C1O` (centres undefined), the growth inhibition in assay [1] was -14.2%; in assay [2] it was -16.8%; in assay [3], -8%; in assay [4], 9.75%; in assay [5], -21.2%; in assay [6], -13.6%.

Consider `CCn1c2c(c3ccccc3c1=O)C(=O)c1ccccc1-2`, for which the growth inhibition in assay [1] is 12%; in assay [2], 3.9%; in assay [3], 16.8%; in assay [4], 12.8%; in assay [5], -3.85%; in assay [6] it was -49.4%.

Regarding `C=CCn1c2c(c3ccccc3c1=O)C(=O)c1ccccc1-2`, the growth inhibition is 43.9% in assay [1]; -6.5% in assay [2]; 1.7% in assay [3]; 30.9% in assay [4]; -8.5% in assay [5]; -49.9% in assay [6].

`CC1CC(C(=O)OC2OC(COC3OC(CO)C(OC4OC(C)C(O)C(O)C4O)C(O)C3O)C(O)C(O)C2O)C2CCC3(C)C(=CCC4(C)C3CCC3C(C)(CO)C(O)C(O)CC34C)C2C1C` (centres undefined): the growth inhibition in assay [1] was 60.1%; in assay [2] it was 68.1%; in assay [3], 72.8% (active); in assay [4], 26.8%; in assay [5] it was 77.8% (active); in assay [6], 24.4%.
